PubChem BioAssay
Activity calls are given as the source filed them.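 Rule for the calls, unless noted: active = z-score of at least 1.8 in each of two replicates, scored against plate mean and spread of sample wells; inactive = the rest.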

Legend:
[1] = MELAS cybrid and Rieske KO viability enhancers – cell-based, MELAS cybrids, Rieske KO mouse fibroblasts, CellTiter-Glo, primary screen (AID 1508586;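 active = mean z-score across replicates of 1.96 or higher in either the MELAS or the Rieske mutant cell line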;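 note: test concentration not given here; z relative to plate mean and SD of compound and empty wells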); details: low glucose
[2] = galactose survival enhancers in mitochondrial complex I cybrids – cell-based, galactose medium, ATP luminescence, primary screen (AID 1645843); details: complex I mutant cybrid cells, 72 h, stronger effect = higher value;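 note: positive z means more ATP and so rescue of galactose-driven cybrid death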
[3] = MELAS cybrid survival, CellTiter-Glo 48 h, stronger effect = higher value
[4] = Rieske KO mouse fibroblast survival, CellTiter-Glo 72 h

## CC(C)CCN1C(=O)N(CC(N)=O)C(=O)C12CCN(Cc1nc3ccccc3s1)CC2
[1]; [3]
  z-score: -0.288 (inactive)
[1]; [4]
  z-score: -0.574
[2]
  z-score: 0.225 (inactive)

## CN1CCCc2cc(C(=O)N3CC(=O)N(Cc4ccccc4)CC(OCc4ccccn4)C3)ccc21 (configuration not stated)
[1]; [3]
  z-score: -0.626 (inactive)
[1]; [4]
  z-score: -0.731
[2]
  z-score: 0.21 (inactive)

## CCc1cc(C(=O)N2CCc3c(c(C(=O)N4CCN(c5ccccc5)CC4)nn3CC)C2)n(C)n1
[1]; [3]
  z-score: -0.699 (inactive)
[1]; [4]
  z-score: -0.0183
[2]
  z-score: 0.405 (inactive)

## Cc1ccc2c(CC(=O)N3CC(=O)N(CC(C)C)CC(OCc4ccccn4)C3)cc(=O)oc2c1 (configuration not stated)
[1]; [3]
  z-score: -0.0739 (inactive)
[1]; [4]
  z-score: 0.0342
[2]
  z-score: 0.435 (inactive)

## CC(C)Cn1nc(C(=O)N2CCCC2)c2c1CCC(NCCc1cccs1)C2 (configuration not stated)
[1]; [3]
  z-score: -0.0921 (inactive)
[1]; [4]
  z-score: -0.284
[2]
  z-score: 0.555 (inactive)

## O=C(Cn1cnc2ccccc21)N1CCc2c(cc(-c3cccc(Cl)c3)c(=O)n2CC2CC2)C1
[1]; [3]
  z-score: 0.334 (inactive)
[1]; [4]
  z-score: -0.586
[2]
  z-score: -0.315 (inactive)

## O=C([C@@H]1C[C@H](CN2CCOCC2)CN(Cc2ccccc2)C1)N1CCCC1
[1]; [3]
  z-score: 0.0951 (inactive)
[1]; [4]
  z-score: -0.211
[2]
  z-score: -0.6 (inactive)

## O=C(Nc1ccccc1Cl)N[C@H]1C[C@H]2C(=O)N[C@H](Cc3ccc(O)cc3)C(=O)N2C1
[1]; [3]
  z-score: -0.242 (inactive)
[1]; [4]
  z-score: -0.509
[2]
  z-score: -0.455 (inactive)

## O=C([C@@H]1C[C@H](CN2CCOCC2)CN(Cc2ccc3ccccc3c2)C1)N1CCCC1
[1]; [3]
  z-score: 1.59 (inactive)
[1]; [4]
  z-score: -0.119
[2]
  z-score: -0.585 (inactive)

## CC(=O)c1cccc(-c2cc3c(n(C)c2=O)CCN(C(=O)c2ccc4[nH]c5c(c4c2)CCCC5)C3)c1
[1]; [3]
  z-score: -0.0854 (inactive)
[1]; [4]
  z-score: -0.491
[2]
  z-score: -1.45 (inactive)

## Cc1nnc(CN(C)C(=O)c2cc(-c3ccc(C)s3)cc(S(=O)(=O)N3CCOCC3)c2)o1
[1]; [3]
  z-score: -0.234 (inactive)
[1]; [4]
  z-score: -0.11
[2]
  z-score: 0.29 (inactive)

## CCn1cc(CN2CCN3C(=O)[C@@H]4C[C@@H](O)CN4C(=O)[C@H]3C2)c(C)n1
[1]; [3]
  z-score: -0.258 (inactive)
[1]; [4]
  z-score: -0.193
[2]
  z-score: -0.705 (inactive)

## CCn1nc(C(=O)N(C)Cc2ccco2)c2c1CCC(N(C)Cc1ccon1)C2 (configuration not stated)
[1]; [3]
  z-score: -0.655 (inactive)
[1]; [4]
  z-score: -0.252
[2]
  z-score: -1.03 (inactive)

## CCN(CC)CCNC(=O)c1cc(-c2cc(C)cs2)cc(S(=O)(=O)N2CCOCC2)c1
[1]; [3]
  z-score: -0.44 (inactive)
[1]; [4]
  z-score: -0.00741
[2]
  z-score: 1.25 (inactive)

## O=C(NCCn1ccnc1)c1cc(NCC2CC=CCC2)cc(S(=O)(=O)N2CCCC2)c1 (configuration not stated)
[1]; [3]
  z-score: -0.174 (inactive)
[1]; [4]
  z-score: -0.234
[2]
  z-score: -0.94 (inactive)

## O=C(c1nn(Cc2ccccn2)c2c1CN(C/C=C/c1ccco1)CC2)N1CCc2ccccc2C1
[1]; [3]
  z-score: -0.442 (inactive)
[1]; [4]
  z-score: -0.213
[2]
  z-score: -0.345 (inactive)

## CN(C)CCCNC(=O)[C@@H]1C[C@H](CN2CCOCC2)CN(Cc2ccc3ccccc3c2)C1
[1]; [3]
  z-score: -0.234 (inactive)
[1]; [4]
  z-score: -0.142
[2]
  z-score: 0.05 (inactive)

## COC(=O)CCN1CC(OCc2ccncc2)CN(C(=O)Cc2c(F)cccc2Cl)CC1=O (configuration not stated)
[1]; [3]
  z-score: -0.399 (inactive)
[1]; [4]
  z-score: 0.103
[2]
  z-score: 1.43 (inactive)

## COC1CN(C(=O)Cn2nc(-c3ccccc3)c3ccccc3c2=O)CC(=O)N(Cc2ccccc2)C1 (configuration not stated)
[1]; [3]
  z-score: -0.199 (inactive)
[1]; [4]
  z-score: 0.0204
[2]
  z-score: 1.58 (inactive)

## COC(=O)c1c(NC(=O)C2CCCO2)c2cc(NCc3ccccn3)cnc2n1CCc1ccccc1 (configuration not stated)
[1]; [3]
  z-score: -0.44 (inactive)
[1]; [4]
  z-score: -0.0393
[2]
  z-score: -0.87 (inactive)

## CC(C)=CCNc1cc(C(=O)NCc2cn3ccccc3n2)cc(S(=O)(=O)NC(C)C)c1
[1]; [3]
  z-score: -0.403 (inactive)
[1]; [4]
  z-score: -0.764
[2]
  z-score: -0.5 (inactive)

## CC(C)Cn1nc(C(=O)N2CCOCC2)c2c1CCC(NCc1ccc(F)cc1)C2 (configuration not stated)
[1]; [3]
  z-score: 0.123 (inactive)
[1]; [4]
  z-score: -0.12
[2]
  z-score: 0.625 (inactive)

## O=C(CC1=CCCCC1)N1CCc2c(cc(-c3cccc(F)c3)c(=O)n2CCN2CCCCC2)C1
[1]; [3]
  z-score: -0.288 (inactive)
[1]; [4]
  z-score: -0.152
[2]
  z-score: 0.55 (inactive)

## O=C(N[C@H]1C[C@H]2C(=O)N3CCC[C@H]3C(=O)N2C1)c1cccnc1Oc1ccc(Cl)cc1
[1]; [3]
  z-score: -0.353 (inactive)
[1]; [4]
  z-score: -0.898
[2]
  z-score: -0.34 (inactive)

## CC(C)CN1CC(OCc2cccc(F)c2)CN(C(=O)Cn2cnc3ccccc3c2=O)CC1=O (configuration not stated)
[1]; [3]
  z-score: -0.0292 (inactive)
[1]; [4]
  z-score: 0.00727
[2]
  z-score: -0.43 (inactive)

## COc1ccc(C(=O)N2CCN3C(=O)[C@H](COCc4ccccc4)NC(=O)[C@H]3C2)cc1
[1]; [3]
  z-score: 1.06 (inactive)
[1]; [4]
  z-score: -0.655
[2]
  z-score: -0.43 (inactive)

## COCCn1c(C(=O)OC)c(NC(=O)c2ccco2)c2cc(NC3CCc4ccccc4C3)cnc21 (configuration not stated)
[1]; [3]
  z-score: 9.06 (active)
[1]; [4]
  z-score: -2
[2]
  z-score: -1.68 (inactive)

## COCCN1C(=O)N(C2Cc3ccccc3C2)C(=O)C12CCN(Cc1cnn(C)c1C)CC2
[1]; [3]
  z-score: -0.225 (inactive)
[1]; [4]
  z-score: -0.00202
[2]
  z-score: 1.21 (inactive)

## Cn1cc(CN2CC(OCc3cccnc3)CN(Cc3cn[nH]c3-c3ccccc3)CC2=O)cn1 (configuration not stated)
[1]; [3]
  z-score: -0.178 (inactive)
[1]; [4]
  z-score: -0.506
[2]
  z-score: 0.715 (inactive)
